In PubChem BioAssay AID720519 (National Center for Advancing Translational Sciences (NCATS), 2013):
Records with an inconclusive call do not appear. Activity calls are given as the source filed them. Calls follow the shape of the dose curve; as a rule, active = well fitted activation curve with a large enough effect; inconclusive = small, poorly fitted or top-dose-only effect; inactive = flat fitted curve, though single readings scatter.

Assay: qHTS for Inhibitors of Cell Surface uPA Generation: Confirmatory Assay for Cherry-picked Compounds
Settings: cell surface uPA activity generation, qHTS confirmation; series mostly up to 115 µM
Procedure, shortened: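 RAW 264.7 cells at 4000/well, incubated overnight, then treated with compounds. After 24 h at 37 C, viability was read by ATPlite luminescence. An increase in signal indicates blocked uPA-dependent LF entry.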

Potency, inactive:
CC(CCc1ccccc1)NC(=O)c1ccc(NC(=O)c2cccc(Br)c2)cc1 (centres undefined)
Cc1cccc(C(=O)NCC(=O)OCC(=O)NC2CCCCCCC2)c1
C[C@H]([C@H](O)c1ccccc1)N(C)C(=O)CN
O=C(NNC(=O)c1ccc2ccccc2c1)Nc1ccc(F)cc1
c1ccc(C2[C@H]3CN(Cc4cccnc4)[C@H](c4ccccc4)C34CC2(c2ccccc2)C4)cc1 (some centres undefined)
O=C(NC(=S)Nc1c(F)cc(F)cc1Br)c1ccc2c(c1)OCCO2
CC(C)c1ccc(SCc2noc(C(=O)NCC3CCCO3)c2C(=O)O)cc1 (centres undefined)
CCC(C(=O)NCc1ccc(C)cc1)c1ccccc1 (centres undefined)
O=[N+]([O-])c1cccc2c(N3CCOCC3)ccnc12
O=S(=O)(NCC(c1cccnc1)N1CCOCC1)c1ccccc1 (centres undefined)
Cc1ccc(S(=O)(=O)N2CCC(C)CC2)cc1
C[N+]1(CC(O)c2ccccc2)CCCCCC1 (centres undefined)
COc1cc(CNCc2ccc3c(c2)OCO3)c([N+](=O)[O-])cc1OC
Cc1ccc(N=C2SCCCN2C(=O)c2cccc(N3C(=O)CCC3=O)c2)cc1Cl
COc1cc(NC(=S)NCCc2ccc(S(N)(=O)=O)cc2)c(OC)cc1Cl
O=C(O)CNC(=S)N(Cc1ccccc1)Cc1cccnc1
COc1ccc(C(=O)N[C@H](C(=O)NCc2cccs2)C(C)C)cc1
COc1cc(SC)ccc1C(=O)OCc1nc2ccsc2c(=O)[nH]1
Cc1ccc(Nc2nc(Cl)c(C=O)s2)cc1
